# Compound activity: PubChem, several laboratories
# A selection: hits, their analogues and other compounds. The true share with any hit is near 1.2%.
# FAS-TE inh – FAS thioesterase domain inhibitors, primary screen, biochemical, fluorescence intensity, uHTS. Fatty acid synthase (Homo sapiens), P49327. recombinant FAS-TE, OMFH fluorogenic substrate, fluorescence endpoint. inhibition, % at 15 µM. actives 0.67% (n = 360,000). AID 602261, 2012;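 active means compounds whose normalised, plate-corrected inhibition of enzyme fluorescence in the single-dose primary screen is 50% or more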
# Redox H2O2 prof – compounds producing H2O2 with reducing agent – biochemical, NIH compound library profiling, artefact control for MLSCN library redox annotation, primary screen; AID 878, 2007; DTT-dependent redox cycling H2O2, phenol red/HRP absorbance; 100% = 100 µM peroxide control, 0% = buffer; activation, % at 10 µM; actives 0.03% (n = 200,000);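 active means activation of at least 50% relative to the plate's high and low controls in the primary single-dose screen; inactive means activation below 50%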;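 further: compound incubated with DTT at 0.8 mM final as the reducing agent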
# p97 ATPase inh – inhibitors of human p97 ATPase, primary screen, biochemical; recombinant p97 ATPase, Kinase-Glo ATP luminescence, 3 h; inhibition, % at 8 µM; actives 0.42% (n = 220,000); AID 1481, 2009; in the data active means inhibition above about 15%
# UBC9 SUMO inh – inhibitors of in vitro SUMOylation cascade, primary screen, biochemical, HTRF, uHTS. inhibition, % at 35 µM. HTRF SUMOylation assay, SAE1/SAE2 + UBC9. actives 0.36% (n = 290,000). AID 2006, 2009; in the data active means inhibition above about 50%, passing the limit was not always enough
# PKD1 inh – inhibitors of human PKD1 kinase, biochemical, fluorescence polarization | PKD1 kinase fluorescence polarization assay | inhibition, % (no concentration beside the values) | actives 0.056% (n = 200,000); in the data active means inhibition above about 50%
# Furin inhibitor – human furin inhibitors, primary screen, biochemical, fluorescence intensity. actives 0.061% (n = 220,000). inhibition, % at 20 µM or 30 µM. P09958. purified furin, fluorogenic substrate cleavage. AID 463115, 2010; in the data active means inhibition above about 25%
# FP interf 140K – fluorescence polarization interference in PKD1 assay, artefact control for PKD1 inhibitor project, biochemical, 140K library | shares compounds with PKD1 inh | inhibition, % at 10 µM | 85 tested, under 10 active | PKD1 FP assay interference counter-screen | AID 1315, 2008; call rule not given here
# A number is an active result; i = inactive; nt = not tested or not shown.
SMILES,FAS-TE inh,Redox H2O2 prof,p97 ATPase inh,UBC9 SUMO inh,PKD1 inh,Furin inhibitor,FP interf 140K
CCN(CCC(=O)Nc1cc([N+](=O)[O-])ccc1OC)Cc1ccccc1,i,i,i,69,i,i,nt
COc1ccc(-c2cnnc(N/N=C/c3ccc(O)c(O)c3)n2)cc1,i,i,i,i,52,i,i
COc1ccccc1CNC(=O)COc1ccc(S(=O)(=O)N2CCOCC2)cc1C,i,nt,nt,i,nt,nt,nt
CCOc1ccc(CCN2C(=S)N([C@@H](CC(C)C)CN3CCC[C@@H]3CN3C(=S)NC[C@@H]3Cc3ccccc3)C[C@@H]2Cc2ccc(O)cc2)cc1,i,nt,nt,nt,nt,nt,nt
Cc1ccc(NC(=O)CNc2ccc(Cl)cc2F)cc1,i,i,i,i,86,i,i
O=C(CN(Cc1ccc(F)cc1)C(=O)CCC(=O)Nc1nccs1)NCc1ccccc1,i,nt,nt,i,nt,nt,nt
CS(=O)(=O)N1CCN(c2ccc(NC(=O)c3ccc(Br)o3)cc2)CC1,i,i,i,i,91,i,i
CC(=O)N1c2c(cc(Br)cc2S(=O)(=O)NCc2cccnc2)CC1C (configuration not stated),i,i,i,i,i,i,nt
Cn1c(=O)oc2cc(S(=O)(=O)N3CCN(Cc4ccc5c(c4)OCO5)CC3)ccc21,i,i,i,i,80,i,i
CN(C)c1ccc(/C=C2\SC(=S)N(Nc3ncc(C(F)(F)F)cc3Cl)C2=O)cc1,i,i,i,i,69,i,i
O=S(=O)(c1ccc(F)cc1)c1snnc1-c1ccccc1,i,i,i,i,i,i,nt
Cc1ccccc1N/N=C/c1c(C)nc2ccccn12,i,nt,nt,i,nt,nt,nt
Cc1c(C(=O)NCc2cccnc2)sc2nc(-c3ccc(F)cc3)cn12,i,i,i,i,54,i,i
CN(C#N)c1nc(Cl)nc(Nc2cccc(Cl)c2)n1,i,i,15,i,i,i,nt
CN(Cc1cc(Cl)cc(Cl)c1)[C@H]1C[C@H]2c3[nH]c4ccccc4c3CCN2C(=O)[C@H]1CO,i,nt,nt,nt,nt,nt,nt
Cc1occc1C(=O)NC(C)CCc1ccccc1 (configuration not stated),i,i,i,i,119,i,i
CN(C)c1ccc(C(=O)N2CCC2(C)C(=O)O)cc1 (configuration not stated),i,nt,nt,nt,nt,nt,nt
Oc1ccc(Cl)cc1C=Nc1ccc2c3c(cccc13)CC2,i,i,i,57.1,i,i,nt
c1ccc(COc2ncnc3c2ncn3CCCN2CCN(c3ccccn3)CC2)cc1,i,nt,nt,nt,nt,nt,nt
CN1CCN(c2ccccc2NC(=O)c2ccc(-c3cccc([N+](=O)[O-])c3)o2)CC1,i,i,i,i,52,i,i
Cn1c(C(=O)N2CCN(Cc3ccc4c(c3)OCO4)CC2)cc2c(=O)n(C)c3ccccc3c21,i,i,i,i,i,i,nt
CCOC(=O)c1cccc(NC(=O)CCS(=O)(=O)c2cccc3nsnc23)c1,i,i,i,i,69,i,i
CCCCCC(=C/c1ccccc1)/C=N/Nc1ccc(S(=O)(=O)N2CCOCC2)cc1[N+](=O)[O-],i,nt,nt,nt,nt,nt,nt
CCc1nc2ccc(C(=O)NCCC(C)C)cn2c1N(C)Cc1ccc(OC)cc1,i,nt,nt,nt,nt,nt,nt
O=C1CCCc2c1cc(C(=O)NCc1ccco1)c(=O)n2-c1ccccc1,i,i,i,i,52,i,i
SMILES,FAS-TE inh,Redox H2O2 prof,p97 ATPase inh,UBC9 SUMO inh,PKD1 inh,Furin inhibitor,FP interf 140K
O=C(CNc1ccc2ccccc2c1)N/N=C/c1ccc(C(=O)O)cc1,i,i,i,i,i,i,nt
CCC(C(=O)NC1CCCC1)n1c2ccccc2c2nc(=O)cc(C)n21 (configuration not stated),i,nt,nt,nt,nt,nt,nt
CN(C)Cc1ccccc1CNC(=O)c1cccc(S(=O)(=O)Nc2ccc3c(c2)OCO3)c1,i,nt,nt,nt,nt,nt,nt
COc1ccccc1/C=C1\SC(=S)N(CCC(=O)NC2=NCCS2)C1=O,i,i,i,i,52,i,i
CCn1c(=N)c(S(=O)(=O)c2ccc(C)cc2)cc2c(=O)n3ccccc3nc21,nt,i,i,i,i,i,nt
Cc1ccc(N2CC(C(=O)Nc3cc(C(F)(F)F)ccc3N3CCCC3)CC2=O)cc1 (configuration not stated),i,nt,nt,nt,nt,nt,nt
O=c1cc(-c2ccccc2)[nH]c2nc3ccccc3n12,i,i,i,i,i,i,nt
Cc1cc(Nc2cccc(F)c2)nc(NCc2ccccc2)n1,i,i,i,i,56,i,i
O=C1/C(=C/c2ccco2)SC(=S)N1C1CCS(=O)(=O)C1 (configuration not stated),i,i,i,60.6,i,i,nt
COCCn1c2nc(=O)n(-c3ccccc3)c(=O)c-2nc2ccccc21,i,nt,nt,nt,nt,nt,nt
Cc1nn(C)c(C)c1N1C(=O)c2cccc3c(N)ccc(c23)C1=O,i,i,i,i,67,i,i
Cc1ccccc1OCC(=O)Nc1ccc(N2CCN(C(=O)c3ccco3)CC2)cc1,i,nt,nt,i,nt,nt,nt
CCC1=NNc2cccc3c(OC)ccc1c23,nt,i,i,59,99,i,i
CCOC1=C2CN(S(=O)(=O)c3ccc(C)cc3)[C@H](c3ccccc3)C[C@@H]2N(S(=O)(=O)c2ccc(C)cc2)[C@H](c2ccccc2)C1,i,nt,nt,nt,nt,nt,nt
O=C(N/N=C/c1coc2ccc(Cl)cc2c1=O)c1ccncc1,i,nt,nt,i,nt,nt,nt
O=C(C1=NN(c2ccccc2)C2C(=O)N(c3cccc(Cl)c3)C(=O)C12)c1ccccc1 (configuration not stated),64.4,i,i,i,i,i,nt
CC(C)CCN1CN(S(=O)(=O)c2cccs2)c2nc3ccccc3nc21,i,i,i,i,95,i,i
O=C(O)C1CCN(c2ncccn2)CC1,i,i,i,i,90,i,i
O=C(Nc1ccc(Cl)cc1)OCc1cn(-c2ccc(Cl)cc2)nn1,i,i,i,i,108,i,i
CC(OC(=O)c1ccc(NS(=O)(=O)c2cccs2)cc1)C(=O)N(C)C1CCCCC1 (configuration not stated),i,i,i,i,51,i,i
COCc1nnc(NC(=O)c2cc(C(=O)OC)cc([N+](=O)[O-])c2)s1,i,i,i,i,i,i,nt
COCCNC(=O)C1(C)CCN(C(=O)COc2ccc(Cl)cc2Cl)C1 (configuration not stated),i,nt,nt,nt,nt,nt,nt
O=[N+]([O-])c1ccc(NN=CC2CCCCCC2)c([N+](=O)[O-])c1,i,nt,nt,nt,nt,nt,nt
O=C(NCCOC(=O)c1ccc(C(=O)OCCNC(=O)c2cccnc2)s1)c1cccnc1,i,i,i,i,105,i,i
O=C(Nc1cccn(Cc2cccc(F)c2)c1=O)NC1CCCCC1,i,i,i,99.4,i,i,nt
